Bioassay records (PubChem)
A selection: hits, their analogues and other compounds. The true share with any hit is near 3.3%.
SUMO HTRF inh: inhibitors of in vitro SUMOylation cascade, primary screen, biochemical, HTRF, uHTS; SUMO-conjugating enzyme UBC9 (Homo sapiens), P63279; HTRF SUMOylation assay, SAE1/SAE2 + UBC9; inhibition, % at 35 µM; 0.36% of 290,000 active; in the data active = inhibition above about 50%, passing the limit was not always enough; inconclusive = no clear call, values can overlap the other calls
Target sequence (P63279 whole entry, looked up): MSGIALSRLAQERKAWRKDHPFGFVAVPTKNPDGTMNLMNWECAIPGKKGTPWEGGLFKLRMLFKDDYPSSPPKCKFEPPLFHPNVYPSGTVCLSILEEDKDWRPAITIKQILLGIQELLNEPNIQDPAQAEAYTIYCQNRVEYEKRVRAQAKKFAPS
HGIII-sPLA2 inh: human group III sPLA2 inhibitors, primary screen, biochemical, QFRET, BODIPY PC-A2 liposome substrate; Group 3 secretory phospholipase A2 (Homo sapiens), Q9NZ20; QFRET BODIPY PC-A2 liposome hydrolysis, fluorescence; AID 743126, 2013; inhibition, % at 12.2 µM; 0.56% of 370,000 active;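 active = inhibition above mean plus 3 SD of compounds lying within the high and low control bounds, cut at about 19% in these data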;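 note: 0% = median of test compound wells and 100% = no enzyme DMSO wells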
GRIN3A LBD mod: binders of NR3A ligand-binding domain, primary screen, biophysical, differential scanning fluorimetry, uHTS; Glutamate receptor ionotropic, NMDA 3A (GRIN3A) ligand-binding domain; NR3A LBD differential scanning fluorimetry, Tm shift; 0% = protein alone, 100% = glycine-bound protein; Tm shift relative to glycine control, % at 25 µM; 2.5% of 340,000 active;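 active = melting temperature shift of at least 10% of the positive control shift, at one fixed dose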
UBC13 polyUb: UBC13 polyubiquitin chain formation inhibitors, primary screen, biochemical, TR-FRET, uHTS; Ubiquitin-conjugating enzyme E2 N (Homo sapiens), P61088; inhibition, % at 20 µM; 0.47% of 330,000 active; AID 485273, 2010; in the data active = inhibition above about 45%, passing the limit was not always enough; inconclusive = no clear call, values can overlap the other calls
Target sequence (P61088 whole entry, looked up): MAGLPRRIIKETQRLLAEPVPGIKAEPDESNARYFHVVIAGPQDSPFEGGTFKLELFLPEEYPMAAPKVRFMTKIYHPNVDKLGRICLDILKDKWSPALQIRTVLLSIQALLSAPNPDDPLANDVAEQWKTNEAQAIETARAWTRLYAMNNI
Casp3 UBC13 ctr: CASP3 inhibitor validation, counterassay for project on UBE2N polyubiquitination blockers, biochemical, one dose; 4% of 1,400 active; shares compounds with UBC13 polyUb; Recombinant caspase-3, Caspase-Glo 3/7 luminescence, 60 min; inhibition, % at 20 µM;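 active = mean inhibition across replicates above about 26%, limit read from the data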;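 note: plate controls were DMSO with caspase-3 for no effect and DMSO wells lacking enzyme for full effect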
Target sequence (P42574 whole entry, looked up): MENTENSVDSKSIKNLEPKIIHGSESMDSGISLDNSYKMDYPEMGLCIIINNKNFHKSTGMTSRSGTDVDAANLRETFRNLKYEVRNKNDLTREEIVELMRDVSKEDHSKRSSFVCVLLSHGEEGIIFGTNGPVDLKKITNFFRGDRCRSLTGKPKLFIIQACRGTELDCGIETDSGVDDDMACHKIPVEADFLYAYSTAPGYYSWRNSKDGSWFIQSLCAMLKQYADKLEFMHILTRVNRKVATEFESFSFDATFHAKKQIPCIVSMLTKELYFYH
UBC13 conf: UBC13 polyubiquitination inhibitors, single-point retest, confirmation, biochemical, TR-FRET, single concentration; shares compounds with UBC13 polyUb; inhibition, % at 10 µM; 68% of 1,400 active; AID 488859, 2010; in the data active = inhibition above about 45%; inconclusive = no clear call, values can overlap the other calls
* marks the source's active call; other numbers are inactive results; ? = inconclusive; / = no result given.

SMILES	SUMO HTRF inh	HGIII-sPLA2 inh	GRIN3A LBD mod	UBC13 polyUb	Casp3 UBC13 ctr	UBC13 conf
COc1cc(C(CCN2CCCCC2)c2c(OC)cc(OC)c3c(-c4ccccc4)cc(=O)oc23)cc(OC)c1OC (stereo not given)	4.1	-10.5	-3.7	47.9*	-1.5	28.8
CC[C@H]1CN2CCc3cc(OC)c(OC)cc3C2C[C@@H]1C[C@H]1NCCc2cc(OC)c(OC)cc21 (stereo not given in full)	/	-11.8	-4.7	52.7*	3.2	10.5
CN1/C(=C\C(=S)NC(=O)c2ccccc2Cl)C(C)(C)c2ccccc21	-1.5	17.6	-0.4	-32.7	/	/
CCOc1cccc2sc(N(CCCN(C)C)C(=O)c3ccc(S(=O)(=O)N(CC)Cc4ccccc4)cc3)nc12	11.1	-14.1	-3.3	50.7*	-3.6	92.6*
C#CCOCCOCCOCCNc1nc(N2CCN(C(=O)[C@H]([C@@H](C)CC)n3cc([C@@H](N)Cc4ccc(O)cc4)nn3)CC2)nc(N2CCN(C(=O)[C@H](Cc3cc4ccccc4[nH]3)n3cc([C@@H](N)CC(C)C)nn3)CC2)n1	/	/	-1.5	86.7*	-4.2	61.1*
CC(C)[C@H](CN1CCC[C@H]1CN1C(N)=NC[C@H]1C(C)C)N1C[C@@H](Cc2ccccc2)N(CCCC2CCCC2)C1=N	/	/	-0.3	69.5*	1.3	69.3*
O=C(NNC(=O)c1ccc(Cl)cc1Cl)c1ccc2ccccc2c1	/	-17.2	-0.2	/	/	/
COc1ccc(NC(=O)CC2C(=O)N(c3ccc(Cl)cc3)C(=S)N2CCc2ccccn2)cc1 (stereo not given)	-15.5	-16.8	-0.1	16.9	/	/
NC1=NC[C@H](Cc2ccc(O)cc2)N1CCC12CC3CC(CC(C3)C1)C2	6.1	-7.8	-2.0	77.6*	2.1	58.0*
COC(=O)[C@]12C[C@H](CC(=O)NCc3ccc(OC)c(OC)c3)C(=O)N(Cc3ccc(Cl)cc3Cl)C1=C[C@H](C1CCCC1)O[C@@H]2C	/	-13.4	/	/	/	/
Cc1nnsc1-c1onc(C)c1C(=O)Nc1cc(Cl)cc(Cl)c1	8.1	-6.0	7.1	3.9	/	/
COC[C@@H]1CCCN1c1cccc2c1S(=O)(=O)N(C1CC1)CC[C@@H](C)O2	/	10.3	/	/	/	/
O=C(NCc1ccccc1)OCCN1C(=O)CCC12CCC(c1ccccc1)CC2 (stereo not given)	/	2.5	/	/	/	/
Fc1cccc(-n2cc(-c3ccccc3)c3c(=S)nc[nH]c32)c1	-3.0	-12.5	-5.4	55.5*	-0.5	?
CCN(Cc1cn(CC2CCCCC2)nn1)S(=O)(=O)c1ccccc1Br	/	-7.4	/	/	/	/
COc1ccc(CNC[C@@H](CCCCN(C)Cc2ccc(OC)cc2)N2C[C@H](c3ccccc3)N(CCc3ccc(Cl)c(Cl)c3)C(=O)C2=O)cc1	-34.4	/	-25.2	93.4*	-1.7	74.2*
Cc1ccc(NC(=O)CCS(=O)(=O)c2ccccc2)cc1C	/	3.5	/	/	/	/
C[C@@H]1O[C@@H](Oc2c(-c3cc(O)c(O)c(O)c3)oc3cc(O)cc(O)c3c2=O)[C@H](O)[C@H](O)[C@H]1O	17.0	7.3	-10.3	49.9*	-5.4	17.0
O=C(CN1CCc2onc(-c3ccc(-n4cc(-c5ccccc5)nn4)cc3)c2C1=O)N1CCOCC1	/	-1.3	/	/	/	/
COc1ccc(S(=O)(=O)N2CCc3ccccc3C2)cc1C(=O)O	2.2	-6.5	1.4	4.8	/	/
O=C(Nc1nnc(-c2ccc(F)cc2)s1)Nc1ccccc1F	34.3	-4.7	1.0	-2.4	/	/
CCC[C@@H](CN1CCC[C@H]1CN1C(N)=NC[C@H]1CC(C)C)N1C[C@@H](Cc2ccccc2)N(CCCC2CCCC2)C1=N	/	3.8	-0.7	76.8*	-1.0	82.8*
CC(=O)Nc1ccc(S(=O)(=O)N2CCN(CC(O)COc3ccc4ccccc4c3)CC2)cc1 (stereo not given)	-11.9	-50.6	-2.0	47.0*	0.3	49.0*
COC(=O)/C(C#N)=C1/C=Cc2ccccc2N1C	-26.7	3.0	-1.2	1.7	/	/
CCNC(=S)NNC(=O)c1cnccn1	/	-0.5	/	/	/	/
SMILES	SUMO HTRF inh	HGIII-sPLA2 inh	GRIN3A LBD mod	UBC13 polyUb	Casp3 UBC13 ctr	UBC13 conf
COc1ccccc1C(CNC(=O)CNC(=O)c1ccccc1Cl)N1CCCC1 (stereo not given)	/	6.8	-2.2	50.9*	-3.4	61.5*
COc1ccc(CCN(/C=C2\Sc3ccccc3C2=O)C(C)=O)cc1OC	16.3	-2.1	-0.7	51.8*	0.5	33.7
C[C@@H](CN1CCC[C@H]1CN1C(N)=NC[C@@H]1Cc1ccccc1)N1C[C@@H](Cc2ccccc2)N(CCc2ccc(Cl)c(Cl)c2)C1=N	/	/	-1.3	63.1*	-4.8	69.8*
C#CCOCCOCCOCCNc1nc(N2CCN(C(=O)CCCCCCCCCCNC(=O)[C@@H](CCSC)n3cc(CCO)nn3)CC2)nc(N2CCN(C(=O)CCCCCCCCCCNC(=O)[C@H](CO)n3cc(CCCCCN)nn3)CC2)n1	/	/	4.4	117.6*	-2.8	122.7*
COC(=O)C[C@@H]1CC[C@@H]2[C@@H](COc3ccc(NC(C)=O)cc3C(=O)N2C)O1	/	5.8	/	/	/	/
Cc1cccc(N(C(=O)c2snc(C(N)=O)c2N)C(C(=O)NC2CCCC2)c2ccco2)c1 (stereo not given)	-12.8	-9.4	-2.5	79.1*	2.9	75.5*
C=C(C)CSc1nc2sc(C)c(C)c2c(=O)n1C	/	2.1	/	/	/	/
Cc1ccc(Cn2cc(CN3[C@@H](CC(C)C)COc4cc(Br)ccc4S3(=O)=O)nn2)cc1	/	14.1	/	/	/	/
Nc1nc2c(ncn2[C@@H]2O[C@H](C(=O)NCCCc3ccccc3)[C@@H](O)[C@H]2O)c(=O)[nH]1	/	1.6	/	/	/	/
O=C1CC(c2ccc(O)cc2)Oc2cc(O)cc(O)c21 (stereo not given)	12.0	-7.7	-15.6	0.0	/	/
O=S1(=O)c2c(cccc2N2CCC[C@@H]2CO)O[C@H]2CCN1C2	/	0.1	/	/	/	/
C=CCn1c(SCc2ccc(Cl)cc2)nc2cc(C(=O)N3CCC(C(N)=O)CC3)ccc2c1=O	3.9	4.6	-7.5	57.4*	-1.0	47.6*
CCOc1ccc(NC(=S)NCc2nc3ccccc3[nH]2)cc1	5.5	5.6	-3.1	3.6	/	/
Oc1ccccc1Nc1nc(NCc2ccccc2)c2ccccc2n1	-11.8	-15.1	4.3	50.0*	-4.2	49.2*
COC(=O)[C@@]12CCCCC3=C1N(CCC3)C(=O)[C@H]2CC(=O)NCCc1ccccc1OC	/	1.2	/	/	/	/
CN1CC2=Cc3ccccc3OC23Oc2ccccc2C=C3C1	6.9	-20.5	-1.6	84.6*	-2.3	93.7*
O=C(C[n+]1cccc(CNC(=O)c2ccc(OC(F)F)cc2)c1)Nc1ccc(SC(F)F)cc1	7.4	-63.8	-3.1	55.0*	0.6	101.5*
CN1CCN(c2ccc(-c3csc(N4CCC(C(N)=O)CC4)n3)cc2)CC1	/	-1.3	/	/	/	/
CCCCCCCNC(=O)C1(CC2CC(c3ccc(Cl)cc3)=NO2)CCNCC1 (stereo not given)	-7.0	-0.6	-4.8	83.3*	-0.4	80.1*
COc1cc(C(CCN2CCCC(C)C2)c2c(OC)cc(OC)c3c(-c4ccccc4)cc(=O)oc23)cc(OC)c1OC (stereo not given)	-6.6	/	-3.5	64.6*	-3.4	29.5
